# ChEMBL document CHEMBL4513216, “Probing the Open Global Health Chemical Diversity Library for Multistage-Active Starting Points for Next-Generation Antimalarials” (ACS Infect Dis, 2020)
# Out of some 69,000 compounds screened, about 8,600 (12%) showed an effect of 50% or more. Shown is part of a subset that was picked to be rich in strong results.
# Test system: Plasmodium berghei
# Test: Screen against P. berghei liver stage (PbLuc), transformed with Luciferase, at 10uM
# Format: functional, HepG2
# Conditions: tested at 10 uM
row,SMILES,INHIBITION [%]
1,Cc1c(CNCC(C)Oc2cccnc2)c2ccccc2n1CC(N)=O (stereo not given),-36.6
2,CC(CO)NC(=O)c1ccc(NCc2cc(C#N)ccc2F)cc1 (stereo not given),26.8
3,CCN(C)C[C@H]1CC[C@@H](Cc2ccc3c(cnn3C)c2)O1,58.2
4,CNc1nc2cn(CCc3ccccc3)c(=O)c-2c[nH]1,-32.1
5,Cn1cccc1C(=O)N1C[C@H]2CN(Cc3cccc(F)c3)C[C@H]2C1,6.27
6,CCOCC1CN(C(=O)c2cccs2)Cc2cnn(CC3CC3)c21 (stereo not given),14.6
7,CC(C)Nc1ncc(-c2ccncc2)c([C@@H]2CCCO2)n1,11.8
8,N#Cc1cc2c(nc1SCc1cc(O)nc(O)n1)CCCCC2,66.4
9,Cc1ccc(N2CCN(C(=O)COc3ncccn3)CC2)nn1,-38.7
10,O=C(Nc1nccs1)C1CCCN1Cc1ccccn1 (stereo not given),87.6
11,CCOc1ncnc2c1CCN(S(=O)(=O)c1ccccc1)CC2,41.2
12,FC(F)(F)c1nc(NC2CCc3ncnn3C2)c2ccccc2n1 (stereo not given),2.25
13,Cc1nnc(C2CCN(c3ccccc3)CC2)o1,16.5
14,CC(NC(=O)NCCCc1n[nH]c(N)c1C#N)c1ccccc1 (stereo not given),31
15,CC(C)OCCOCc1cccc(NC(=O)NCc2ccncc2)c1,-18.2
16,O=C(CC1CCC1)N1CCCC(CO)(CC2CC2)C1 (stereo not given),22.1
17,Cc1cccnc1C(Cc1ccsc1)NC(=O)Cn1cccnc1=O (stereo not given),59
18,CCOc1cncc(N2CCOCC2)n1,35.4
19,CCc1nc2n(n1)CC(NCc1nc(-c3ccccn3)no1)CC2 (stereo not given),4.45
20,Cn1ccnc1C1CCN(S(=O)(=O)c2ccc3c(c2)OCCO3)CC1,35.1

row,SMILES,INHIBITION [%]
1,O=C(CSC1=NS(=O)(=O)c2cc(F)ccc2N1)Nc1ccc(Cl)cc1,3.52
2,CNC(=O)Cc1ccc(NC(=O)NCc2nc(C)sc2C)cc1,52.2
3,CN(CCOc1cccc(CN)c1)C1CCOCC1,0
4,CNc1nccc(-c2cn(C)nc2C)n1,29.4
5,COc1c(Br)c(C(=O)NC2CC2)nn1C,33.3
6,OC(CNCCc1nnc2ccccn12)c1ccc2c(c1)OCO2 (stereo not given),-20.5
7,COc1ccc(-n2cc3nc(N4CCCC4)[nH]cc-3c2=O)cc1Cl,30.8
8,COc1cccc(OC)c1C(=O)N1CC(=O)N(C2CCC2)CC(O)C1 (stereo not given),4.82
9,CN1CSC[C@H]1C(=O)N1CCC(Cc2ccccc2F)CC1,-40.6
10,O=C1NC2(CCN(C(=O)c3ccccc3)CC2)CC1c1cccnc1 (stereo not given),-8.19
11,CC(NC(=O)c1cccs1)C(=O)NS(=O)(=O)Cc1ccc(C#N)cc1 (stereo not given),53.3
12,c1cc(OCc2ccc3c(c2)OCCO3)ccc1CNC1CC1,25.3
13,CC(C)c1nn(C)c(Cl)c1CNCc1cccnc1N(C)C,57.5
14,CN(C)CCN1C(=O)CCC12CCCN(C(=O)c1ccncc1F)C2 (stereo not given),-24.1
15,CCS(=O)(=O)NCC(=O)N1CC2(CCCC2)c2c(F)cccc21,62.4
16,COCCN1C(=O)[C@@H]2CC[C@H]1CN(c1nccc(C3CCCC3)n1)C2,-47.9
17,Nc1ncc(-c2ccc(C(F)(F)F)cc2)c(C2CCCNC2)n1 (stereo not given),70.1
18,Cc1cnn(CC(C)Nc2nc(C)cc(N(C)C)n2)c1 (stereo not given),15.6
19,CN1[C@@H]2CC[C@H]1CN(C(=O)c1nnc3n1CCCC3)CC2,-151
20,CC(O)c1cn(Cc2ccc(Cl)cc2)nn1 (stereo not given),24.7
